# According to PubChem BioAssay AID1345082 (National Center for Advancing Translational Sciences (NCATS), 2018):
# Out of some 94,000 compounds screened, about 4,000 (4.3%) were called active. Where a call stands in place of a potency, no number is given. Not shown: some 29% with an inconclusive outcome. The sample holds actives, similar compounds and a random draw of the others, so the mix is not that of the screen. The call rests on the fitted dose curve; in most records, active means well fitted inhibition curve with a large enough effect; inconclusive means small, poorly fitted or top-dose-only effect; inactive means no such curve, though single readings can be large or run the other way.
# Assay: Cytotoxic Profiling in NIH 3T3 Cell Line of Diverse Libraries Using Quantitative High-Throughput Screening; further: nearly all actives have a fitted effect of over 55% in size
# Settings: NIH 3T3 viability, CellTiter-Glo ATP luminescence, 48-72 h; series mostly up to 96.7 µM
# In short: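 Mouse fibroblast NIH 3T3 cells, 400 per well, received compound via pintool and were incubated for 48 or 72 hr prior to CellTiter-Glo ATP luminescence measurement.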
# Potency means the concentration at half of the fitted maximal effect.
row,Structure (SMILES),Potency
1,COc1ccc([S+](=O)([O-])c2nnn3c2nc(NC2CCCC2)c2ccccc23)cc1,inactive
2,CC(=O)NC[C@@H]1C=C(C)[C@H](CC(=O)N2CCCC2)C[C@H]1C(C)C,inactive
3,COc1ccc(C(=O)NCc2nnc3ccc(-c4ccc(C)cc4)nn23)cc1F,inactive
4,Cc1cccc(Nc2nc(N)nc(CN3CCC4(CC3)OCCCC4O)n2)c1 (stereo unspecified),inactive
5,O=C1CCN(C2CCCC2)CCOCCN1,inactive
6,O=C(Nc1ccccc1)N1CCC(C(=O)N2CCC(N3CCOCC3=O)CC2)CC1,inactive
7,CCn1ccc(C(=O)NC2CCCN(c3cc(-c4ccc(F)cc4)[nH]n3)C2)n1 (stereo unspecified),inactive
8,CC(C)C(=O)NCC12CCC=C1N(C)C(=O)CC2 (stereo unspecified),inactive
9,CN(C)c1ccc(CN2CCOC[C@H]2c2ncc(-c3cccc(F)c3)[nH]2)cc1,inactive
10,CC1(C)[C@H](Cc2cc(CC3CCCCC3)on2)C[C@@H]1NC(=O)C1CCC1,39.8 µM (active)
11,CCN1CC2(CCN(Cc3c(OC)ccc(F)c3F)CC2)OC1=O,inactive
12,COc1cccc(C(=O)Nc2ccc3c(c2)CN(Cc2ccc(OC)cc2OC)C(=O)CO3)c1,inactive
13,COc1ccc(OCC2CCN(CC3(O)CCCNC3)CC2)cc1 (stereo unspecified),44.7 µM (active)
14,COc1ccc(-n2nc(-c3ccccc3)n(CC(=O)N(C)CC(C)C)c2=O)cc1,79.4 µM (active)
15,COc1ccc(C(C)NC(=O)CN2C(=O)C(c3ccccc3)=NC2(C)C)cc1 (stereo unspecified),inactive
16,CC/C=C/CC(=O)N1CCC2(CCN(Cc3cccnc3)CC2)C(CO)C1 (stereo unspecified),inactive
17,O=C(NC1CCC(n2cc(C(=O)N3CCCC3)nn2)CC1)C(c1ccccc1)C1CCCC1 (stereo unspecified),inactive
18,COC(=O)c1ccc(CN2C(=O)[C@@H]3C[C@@H](O)CN3C3(CN(Cc4cccc(F)c4)C3)C2=O)cc1,inactive
19,O=C(NCc1ccccc1)c1ccc2nnc(C3CC3)n2c1,inactive
20,O=C([C@@H]1C[C@H](F)CN1C(=O)Cc1ccccc1Cl)N1CCCCC1,inactive
21,COC[C@@H]1[C@@H](NC(=O)Cc2nn(C)c(=O)c3ccccc23)[C@@H]2CCO[C@H]12,inactive
22,Cc1ccncc1C(=O)N1CCC2(CC1)CC(c1ccccc1)C(=O)N2C (stereo unspecified),inactive
23,Cc1ccc(CN2CCC(C3CCN(S(C)(=O)=O)CC3)C2)nc1 (stereo unspecified),inactive
24,Oc1ccccc1CN1CCOC[C@H]1c1ncc(-c2ccc(C(F)(F)F)cc2)[nH]1,50.1 µM (active)
25,Cc1cccc(CN2CCc3ncc(C(=O)NCc4ccccc4)n3CC2)n1,89.1 µM (active)
26,O=C(C1CCC1)N1CCC(Oc2cccnc2)C1 (stereo unspecified),inactive
